# From PubChem BioAssay
# Most compounds without a hit are left out; they make up all but 1.8% or so of the library.
# Myeloid diff MLP – promotes myeloid progenitor differentiation | ER-HoxA9 myeloid progenitors, lysozyme-GFP differentiation, flow cytometry | calls only at 10 µM | 360,000 compounds, 1% hits | AID 624256;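 active = normalized GFP-positive differentiation at or above the plate's own cutoff, the solvent-only control mean plus 3 SD; inconclusive = no clear call, values can overlap the other calls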;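 note: cells exposed to compound for four days before flow analysis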
# ABCB6 inh 2 – blocks the human ABCB6 transporter; Q9NP58; K562-ABCB6 porphyrin accumulation, flow cytometry, 1 h; active compounds read low; fluorescence ratio to DMSO, % at 10 µM; 360,000 compounds, 0.19% hits;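 active = fluorescence ratio to DMSO below 75%, the collection mean minus 3 SD; inconclusive = too few cells collected in the well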;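 note: signal is porphyrin accumulated inside mitochondria; 100% equals median channel fluorescence of DMSO control wells; lower ratio means ABCB6 inhibition with less porphyrin fluorescence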
# Target sequence (Q9NP58 whole entry, looked up): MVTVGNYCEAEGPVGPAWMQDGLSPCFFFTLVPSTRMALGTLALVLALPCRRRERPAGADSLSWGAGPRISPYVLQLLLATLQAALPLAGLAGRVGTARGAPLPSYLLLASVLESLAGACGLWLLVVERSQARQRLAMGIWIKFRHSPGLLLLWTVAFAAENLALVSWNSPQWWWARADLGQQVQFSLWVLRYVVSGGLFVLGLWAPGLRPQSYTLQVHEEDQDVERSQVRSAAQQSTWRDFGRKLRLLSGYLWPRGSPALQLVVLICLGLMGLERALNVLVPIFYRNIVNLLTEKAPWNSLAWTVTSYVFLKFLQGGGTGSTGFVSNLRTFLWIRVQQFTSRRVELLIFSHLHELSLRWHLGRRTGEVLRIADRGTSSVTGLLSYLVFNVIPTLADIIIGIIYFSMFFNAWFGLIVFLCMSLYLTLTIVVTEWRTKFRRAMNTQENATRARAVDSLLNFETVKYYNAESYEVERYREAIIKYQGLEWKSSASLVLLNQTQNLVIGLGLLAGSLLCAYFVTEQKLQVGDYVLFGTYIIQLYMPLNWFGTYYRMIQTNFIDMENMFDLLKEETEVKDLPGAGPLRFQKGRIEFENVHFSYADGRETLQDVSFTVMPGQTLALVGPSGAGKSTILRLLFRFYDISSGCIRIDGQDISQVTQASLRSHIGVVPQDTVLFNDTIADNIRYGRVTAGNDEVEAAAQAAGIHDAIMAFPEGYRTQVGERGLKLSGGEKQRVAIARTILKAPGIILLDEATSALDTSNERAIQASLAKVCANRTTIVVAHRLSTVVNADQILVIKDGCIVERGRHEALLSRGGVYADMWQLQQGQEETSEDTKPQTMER
# Exocytosis inh – blocks lytic granule exocytosis; TALL-104 LAMP-1 surface exposure, flow cytometry; cells stimulated with thapsigargin and PMA; inhibition, % at 10 µM; 360,000 compounds, 0.66% hits; AID 651702;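 active = inhibition above about 55%, limit read from the data; inconclusive = no clear call, values can overlap the other calls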
# Starred values were filed as active, the others as inactive; i = inactive; ? = inconclusive; . = not tested or not shown; + = active, no number.
SMILES,Myeloid diff MLP,ABCB6 inh 2,Exocytosis inh
Cc1c(CN2CCC(CO)(CC3CCCCO3)CC2)cnn1C (centres undefined),.,99,1
O=C(c1ccsc1)N1CCCC(N2CCOCC2)C1 (centres undefined),i,94,-4
C[C@H]1CN([C@@H](C)CO)C(=O)c2cc(NC(=O)CCN3CCOCC3)ccc2O[C@H]1CN(C)C(=O)Nc1ccc(F)cc1,i,101,-4
O=C(N/N=C/c1ccc([N+](=O)[O-])s1)c1ccccc1,i,104,44
O=C(c1cc(S(=O)(=O)N2CCOCC2)ccc1F)N1CCc2ccccc21,i,98,-1
Cc1cc(C)n(-c2nc(SCC(=O)O)c3c4c(sc3n2)COC(C)(C)C4)n1,i,102,-4
COc1cc(NC(=O)OCc2ccccc2)c2ncccc2c1,i,96,-4
O=C1c2ccccc2-n2c1nc1ccccc1c2=O,+,111,-4
CCCCn1c(N)c(N(CCOC)C(=O)CCCc2cccs2)c(=O)[nH]c1=O,i,97,0
COc1ccc(C(=O)Nc2ccc(N3CCCC3)cc2)cc1,+,123,0
O=c1[nH]c(CSc2nc3ccccc3[nH]2)nc2c1cnn2-c1ccccc1,i,119,-5
Cc1cc2cc(C#N)c(SCC(=O)Nc3nonc3C)nc2cc1C,.,95,-7
COc1ccc(NC(=S)N2CCC(NC(=O)c3ccc(OC)cc3)CC2)cc1,i,74*,0
CC(=O)Nc1ccc2nc(C3CC3)n(Cc3ccc(Cl)cc3)c(=O)c2c1,i,92,-2
CCC[C@@H](CN1CCC[C@H]1CN1C(N)=NC[C@H]1C(C)C)N1C[C@@H](Cc2ccccc2)N(CCCC2CCCC2)C1=N,i,98,-19
CCCCNc1c(-c2ccc(SC3CCCCC3)c(OC)c2)nc2ccc(C)cn12,i,99,-6
COc1ccc(CCC(=O)Nc2ccc(S(=O)(=O)Nc3ncccn3)cc2)cc1,i,98,-4
COc1ccc(OC)c(Nc2nc(NCc3ccco3)c3ccccc3n2)c1,i,122,10
COc1cc(/C=C2/C(=O)NN(c3ccc(C)c(Cl)c3)C2=O)cc([N+](=O)[O-])c1O,+,123,5
O=C(Cc1cccc(C(F)(F)F)c1)NCc1cccnc1,i,98,0
C[C@@H]1CN([C@@H](C)CO)C(=O)CCCn2nncc2CO[C@H]1CN(C)S(=O)(=O)c1ccccc1F,i,94,2
COCCn1c(CN2CCN(c3cccc(Cl)c3)CC2)nc2c1c(=O)n(C)c(=O)n2C,i,99,14
O=C(N/N=C/c1ccc(N2CCOCC2)s1)c1ccccc1Cl,i,100,-1
COc1ccc(CCNS(=O)(=O)c2cccc(C)c2)cc1OC,i,97,0
CCc1ccc(NC(=O)CN2CCN(c3ccc(OC)cc3)CC2)cc1,i,98,-3
SMILES,Myeloid diff MLP,ABCB6 inh 2,Exocytosis inh
O=C1OC2(CCCCC2)OC(=O)C1=CNc1ccc2c(c1)OCO2,i,94,5
Clc1cccc(-c2ccc(C3Nc4cccc5cccc(c45)N3)o2)c1,i,107,-5
N#C/C(=N\Nc1ccc(S(=O)(=O)N2CCOCC2)cc1)C(N)=S,+,97,-2
O=C(O)c1nn(CCOc2cccc(Cl)c2)c(=O)c2ccccc12,i,101,4
CC(=O)Nc1ccc(C(=O)OCC(=O)NC2CCCCCC2)cc1,i,89,-8
O=C(CSc1ccccn1)Nc1ccc(NC(=O)CSc2ccccn2)cc1,i,106,-2
Cc1cc(NC(=O)CS(=O)(=O)c2cn(Cc3ccccc3Cl)c3ccccc23)no1,+,89,4
COc1ccc(CN(C)C(=O)c2cccc(NC(=O)CC3SC(N4CCCCC4)=NC3=O)c2)c(OC)c1 (centres undefined),i,90,-8
CC1=N/C(=C/c2cccnc2)C(=O)O1,i,85,-1
CCN(C[C@H]1N[C@@](CC)(C(=O)OC)[C@H]2C(=O)N(Cc3ccccc3)C(=O)[C@@H]12)C(=O)Nc1ccc(C)cc1,+,103,-5
CC(=O)Nc1cccc(-c2ccnc3c2CC(C)(C(=O)NCCC(F)(F)F)O3)c1 (centres undefined),+,144,-4
O=C(CCC(=O)c1cccs1)c1cccs1,+,103,5
OCCCn1c(CCNc2nc(-c3ccc(Cl)cc3)cs2)nc2cc(C(F)(F)F)ccc21,i,99,2
CN(C)c1ccc(-c2sc(Nc3ccccc3)n[n+]2-c2ccc(F)cc2)cc1,i,377,-2
Cc1ccc2c(Cl)cc(Cl)c(O)c2n1,i,105,22
CCn1cc(C(=O)NN)c(=O)c2cc(F)c(N3CCCCC3)cc21,i,99,-3
c1ccc(CNc2ncnc3nc[nH]c23)cc1,i,102,-2
COc1ccc(-c2cn3c(C)c(C(=O)N4CCCc5ccccc54)sc3n2)cc1,i,99,-13
Cc1cc(C)nc(/N=C(\NC(=O)C(C)(C)C)Nc2ccccc2)n1,i,94,-5
COC(=O)c1ccc(C)c(NC(=O)Cc2coc3cc(OC)ccc23)c1,+,102,4
CCCOc1ccc(CNC(=S)Nc2ccccc2)cc1Cl,i,100,4
COc1ccc(NS(=O)(=O)c2cc(N/C(=N\S(=O)(=O)c3ccccc3)c3ccc(F)cc3)ccc2Cl)cc1,+,97,-1
O=C1C(C2=C(O)c3ccccc3C2=O)=Nc2ccccc21,+,424,11
O=C(NCc1cc(Cl)cc(Cl)c1)c1csc(COCCO)n1,i,92,-3
COc1ccc(-c2sc3ccc(OC)cc3c2C#Cc2cncn2C)cc1,+,99,2
SMILES,Myeloid diff MLP,ABCB6 inh 2,Exocytosis inh
Cc1ccc(NC(=O)/C=C/c2ccc3c(c2)OCO3)nc1,+,94,2
O=c1c2c(-c3ccccc3)csc2nc2c3ccccc3c(NCCN3CCOCC3)nn12,.,92,67*
O=S(=O)(c1ccc(F)cc1)c1nc(-c2ccco2)oc1NCCCn1ccnc1,i,100,-1
O=C(Nc1ccc(F)cc1)c1sccc1SCc1cccc(C(F)(F)F)c1,i,99,19
COc1cc(CN2CCN(c3ccccc3C)CC2)cc([N+](=O)[O-])c1O,i,97,-3
CCn1c(SCC(=O)N/N=C/c2ccc(C)o2)nnc1-c1ccc(C(C)(C)C)cc1,+,93,-5
CCC(C)(C(=O)NC1CCCC1)N(Cc1ccco1)C(=O)c1ccc2c(c1)OCO2 (centres undefined),+,100,-3
COc1ccc(-c2[nH]ncc2Oc2ccccc2OC)c(O)c1,+,103,-2
O=C(O)c1ccc(NS(=O)(=O)c2cccc3cccnc23)cc1,i,97,3
Nc1c(C(=O)NCc2ccccc2)c2nc3ccccc3nc2n1-c1ccc2c(c1)OCO2,+,95,0
CCOC(=O)[C@H]1[C@H]2COc3ccc(Cl)cc3[C@@H]2N2C(=O)CN(C)C(=O)[C@@]12C,i,97,-10
CCOC(=O)c1oc2ccc(CNCCO)c(Cl)c2c1C,i,104,4
CN1C(=O)C(C)(C)c2cc(S(=O)(=O)N3CCN(c4ccccc4F)CC3)ccc21,i,96,1
